Assay outcomes from PubChem.
BAZ2B inh = blocks human BAZ2B; Potency, µM (highest dose often 114 µM), for inactives: at the highest dose activity change, negative = inhibition, actives largely listed as inhibitors; Q9UIF8; 360,000 compounds, 4.4% hits; AlphaScreen BAZ2B-H3K14Ac peptide displacement; AID 504333; further: on the % scale 0 is the no-effect control and ±100 the full control effect; nearly all actives have a fitted effect of over 60% in size
Target sequence (Q9UIF8 whole entry, looked up): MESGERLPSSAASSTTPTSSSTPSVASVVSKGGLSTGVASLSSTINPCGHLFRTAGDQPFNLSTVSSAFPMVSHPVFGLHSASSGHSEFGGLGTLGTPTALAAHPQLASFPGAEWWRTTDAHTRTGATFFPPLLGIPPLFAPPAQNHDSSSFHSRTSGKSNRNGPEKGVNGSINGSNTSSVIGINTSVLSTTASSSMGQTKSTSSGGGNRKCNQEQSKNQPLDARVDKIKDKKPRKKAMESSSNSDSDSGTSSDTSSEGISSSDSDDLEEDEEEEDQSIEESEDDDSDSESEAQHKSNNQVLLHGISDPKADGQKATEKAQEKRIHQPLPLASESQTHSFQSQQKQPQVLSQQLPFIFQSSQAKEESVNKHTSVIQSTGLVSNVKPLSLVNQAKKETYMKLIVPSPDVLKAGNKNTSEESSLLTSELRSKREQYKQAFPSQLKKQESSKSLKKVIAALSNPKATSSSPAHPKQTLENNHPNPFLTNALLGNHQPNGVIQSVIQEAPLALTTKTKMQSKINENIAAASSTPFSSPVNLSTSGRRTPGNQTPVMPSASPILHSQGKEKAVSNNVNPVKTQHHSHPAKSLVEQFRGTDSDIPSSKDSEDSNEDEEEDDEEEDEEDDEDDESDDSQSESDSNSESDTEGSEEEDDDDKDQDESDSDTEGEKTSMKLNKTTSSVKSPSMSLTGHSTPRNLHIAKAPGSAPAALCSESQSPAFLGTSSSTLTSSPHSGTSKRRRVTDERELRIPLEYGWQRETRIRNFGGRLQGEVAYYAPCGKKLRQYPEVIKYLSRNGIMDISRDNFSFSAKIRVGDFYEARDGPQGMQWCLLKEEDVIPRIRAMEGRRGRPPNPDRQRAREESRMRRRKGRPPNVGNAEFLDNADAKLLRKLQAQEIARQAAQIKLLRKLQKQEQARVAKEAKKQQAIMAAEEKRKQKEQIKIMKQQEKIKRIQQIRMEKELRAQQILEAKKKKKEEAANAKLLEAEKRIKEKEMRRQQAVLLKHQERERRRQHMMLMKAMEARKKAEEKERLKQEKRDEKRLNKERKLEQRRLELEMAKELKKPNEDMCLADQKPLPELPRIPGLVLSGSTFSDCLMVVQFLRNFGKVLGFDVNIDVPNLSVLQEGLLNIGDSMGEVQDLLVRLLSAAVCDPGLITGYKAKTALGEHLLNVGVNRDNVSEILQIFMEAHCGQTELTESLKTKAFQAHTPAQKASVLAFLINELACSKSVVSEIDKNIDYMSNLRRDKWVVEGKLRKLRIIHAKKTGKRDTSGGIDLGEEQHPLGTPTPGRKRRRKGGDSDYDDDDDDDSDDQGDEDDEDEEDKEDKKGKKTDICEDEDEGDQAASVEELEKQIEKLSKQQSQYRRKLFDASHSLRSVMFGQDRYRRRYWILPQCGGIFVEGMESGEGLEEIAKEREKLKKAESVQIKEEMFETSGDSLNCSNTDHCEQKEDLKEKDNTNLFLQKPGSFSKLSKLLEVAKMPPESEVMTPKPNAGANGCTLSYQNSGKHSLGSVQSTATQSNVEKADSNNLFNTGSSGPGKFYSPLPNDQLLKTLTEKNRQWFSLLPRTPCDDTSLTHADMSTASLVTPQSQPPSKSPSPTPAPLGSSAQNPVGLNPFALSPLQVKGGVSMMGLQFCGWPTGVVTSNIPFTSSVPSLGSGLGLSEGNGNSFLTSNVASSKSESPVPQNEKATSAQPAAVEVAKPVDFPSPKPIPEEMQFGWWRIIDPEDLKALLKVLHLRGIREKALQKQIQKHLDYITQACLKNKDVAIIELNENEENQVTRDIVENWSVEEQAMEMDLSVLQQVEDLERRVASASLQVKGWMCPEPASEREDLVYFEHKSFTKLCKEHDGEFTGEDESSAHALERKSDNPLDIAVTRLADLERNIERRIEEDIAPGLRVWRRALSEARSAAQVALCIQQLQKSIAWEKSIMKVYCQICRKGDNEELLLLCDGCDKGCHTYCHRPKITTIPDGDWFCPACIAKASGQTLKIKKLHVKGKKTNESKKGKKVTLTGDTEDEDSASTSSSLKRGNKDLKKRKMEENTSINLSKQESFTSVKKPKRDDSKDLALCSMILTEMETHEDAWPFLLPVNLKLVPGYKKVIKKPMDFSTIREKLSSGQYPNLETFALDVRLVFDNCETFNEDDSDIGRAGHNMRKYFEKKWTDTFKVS
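AlphaScreen displacement: compounds (up to 110uM) incubated 30 min at room temperature with a preformed 50 nM BAZ2B/50 nM biotinylated H3K14Ac peptide complex in PBS pH 7.4 with Tween-20. Donor and acceptor beads at 10 ug/mL final added, 20 min light-protected before reading.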
PLK1 PBD inh = PLK1 (human) polo-box domain binding inhibition | P53350 | Plk1 PBD binding of FITC phosphopeptide, fluorescence polarization | AID 720504 | Potency, µM, for inactives: max response, negative = inhibition, actives largely listed as inhibitors | 360,000 compounds, 2.8% hits; further: series mostly up to about 57 µM; on the % scale 0 is the no-effect control and ±100 the full control effect; nearly all actives have a fitted effect of over 65% in size
L3MBTL1 block = inhibitors of human L3MBTL1. Q9Y468. AlphaScreen L3MBTL1–H3K9me1 peptide binding. Potency, µM (doses to about 57.1 µM), for inactives: at the highest dose activity, negative = inhibition, hits mostly inhibitors. 230,000 compounds, 0.66% hits. AID 485360; further: on the % scale 0 is the no-effect control and ±100 the full control effect; nearly all actives have a fitted effect of over 60% in size
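AlphaScreen assay: L3MBTL1 (50 nM final) was preincubated 30 min at room temperature with biotinylated H3(1-15)K9me1 peptide (75 nM final), then 30 min with library compounds; streptavidin donor and nickel chelate acceptor beads (10 ug/mL final) added, 30 min dark.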
VDR inh = inhibitors of human vitamin D receptor | P11473 | VDR-SRC2-3 peptide fluorescence polarization, 2 h | Potency, µM, for inactives: max response, negative = inhibition, hits mostly inhibitors | 400,000 compounds, 0.93% hits | AID 504847; further: on the % scale 0 is the no-effect control and ±100 the full control effect
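Reagent solutions, kept cold and dark, are dispensed first; compounds are then pinned in at 23 nl, plates briefly spun, and incubated 2 h at ambient temperature. Inhibition of VDR–SRC2-3 peptide binding is read by fluorescence polarization.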
HP1b chromo inh = inhibitors of HP1-beta chromodomain binding to methylated histone tails; P83916; AlphaScreen HP1-beta / biotin-H3K9me3 peptide binding; Potency, µM (doses to about 114 µM), for inactives: at the top dose activity change, negative = inhibition, usual class: inhibitors; 390,000 compounds, 0.56% hits; AID 540317; further: nearly all actives have a fitted effect of over 70% in size
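Compound inhibition of the preformed complex between 50 nM HP1-beta and 50 nM biotinylated H3K9me3 peptide was read by AlphaScreen. Buffer was PBS pH 7.4 with 0.01% Tween-20. Incubations ran 30 min at room temperature, with 10 ug/mL donor/acceptor beads.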
JMJD2A Tudor inh = blocks the human JMJD2A Tudor domain. 390,000 compounds, 4.4% hits. Potency, µM (doses to about 114 µM), for the others: at the highest dose activity change, negative = inhibition, most hits filed as inhibitors. AID 504339. AlphaScreen JMJD2A-Tudor / H3K4me3 peptide binding. O75164; further: on the % scale 0 is the no-effect control and ±100 the full control effect; nearly all actives have a fitted effect of over 50% in size
The depositor's hits bear a star; [ ] = another dose, or the depositor's remark. An excerpt weighted towards active compounds, which were near 6.9% of everything screened. The call rests on the fitted dose curve; in most records, active means well fitted curve in the direction sought with a large enough effect; inconclusive means small, poorly fitted or top-dose-only effect, or another doubt; inactive means no such curve, though single readings can be large; an effect the other way counts as inactive or inconclusive. Potency means the concentration at half of the fitted maximal effect.

For COc1ccc(-c2csc(NC(=O)CSc3nc(C)nc4sc(C(=O)O)c(C)c34)n2)cc1 the results were BAZ2B inh 50µM*, PLK1 PBD inh 19µM*, L3MBTL1 block 4%, VDR inh 31%, HP1b chromo inh 22µM* and JMJD2A Tudor inh 22µM*.
For COc1cc(C/C=C\c2ccccc2)c(OC)cc1O the results were VDR inh 45µM*.
Cc1ccccc1N1C(=O)c2cccc([N+](=O)[O-])c2C1=O was read as BAZ2B inh inconclusive, PLK1 PBD inh -10%, L3MBTL1 block 1%, VDR inh -1%, HP1b chromo inh 33% and JMJD2A Tudor inh -25%.
Screening O=C(C1CCN(S(=O)(=O)c2ccc(Br)s2)CC1)N1CCN(c2cccc(Cl)c2)CC1 returned BAZ2B inh 6%, VDR inh -9%, HP1b chromo inh 37% and JMJD2A Tudor inh 1%.
`O=C(CCCCCn1c(=O)c2sccc2n(CC(=O)Nc2cc(C(F)(F)F)ccc2Cl)c1=O)NCc1ccccc1Cl` gave BAZ2B inh -8%, VDR inh 0%, HP1b chromo inh 23% and JMJD2A Tudor inh -14%.
Cc1ccc(C)c(NC(=S)Nc2cccc3cnccc23)c1 was read as BAZ2B inh -36%, PLK1 PBD inh inconclusive, L3MBTL1 block -1%[11.4 µM], VDR inh -26%, HP1b chromo inh -2% and JMJD2A Tudor inh -16%.
Cc1c(C(=O)O)oc2ccc(S(=O)(=O)N3CC(C)CC(C)C3)cc12 (centres undefined) was read as BAZ2B inh 4%, PLK1 PBD inh -5%, L3MBTL1 block 9%, VDR inh 111%, HP1b chromo inh 22% and JMJD2A Tudor inh -8%.
Screening Oc1ccc(N=Nc2ccccc2)cc1 returned BAZ2B inh inconclusive, PLK1 PBD inh 5%, VDR inh 0%, HP1b chromo inh -10% and JMJD2A Tudor inh inconclusive.
`CCO/C=C1/C(=O)N(CC)c2ccccc21` gave BAZ2B inh 6%, PLK1 PBD inh 15µM*, L3MBTL1 block 0%, VDR inh -17%, HP1b chromo inh -2% and JMJD2A Tudor inh -9%[11.4 µM].
Screening COc1cccc(CNC(=O)Cn2c(=O)oc3cc(S(=O)(=O)N4CCCC4)ccc32)c1 returned BAZ2B inh -1%, VDR inh 4%, HP1b chromo inh 9% and JMJD2A Tudor inh -17%.
Screening O=C(NC1CCCCC1)c1ccc(CSc2nc3ccncc3n2Cc2cccc(F)c2)cc1 returned BAZ2B inh 14%, VDR inh -1%, HP1b chromo inh 65% and JMJD2A Tudor inh -25%.
For CCOC(=O)C1(Cc2ccccc2Cl)CCN(C(=O)CCn2ccnc2C)CC1 the results were BAZ2B inh -26%, PLK1 PBD inh 0%, L3MBTL1 block -3%, VDR inh -15%, HP1b chromo inh 46% and JMJD2A Tudor inh -5%.
For CC(=O)OCC1=C(C(=O)OC(C)(C)C)N2C(=O)[C@@H](NC(=O)Cc3ccccc3)[C@H]2SC1 the results were PLK1 PBD inh 17µM*, VDR inh inconclusive, HP1b chromo inh -3% and JMJD2A Tudor inh inconclusive.
CCCOC(=O)C1=C(C)NC(=O)NC1c1ccc(Br)s1 (centres undefined) was read as BAZ2B inh -14%, PLK1 PBD inh 24µM*, VDR inh -7%, HP1b chromo inh -2% and JMJD2A Tudor inh -5%[11.4 µM].
O=C(c1cccs1)N1CCCc2cc(NS(=O)(=O)c3cc(F)ccc3F)ccc21 was read as BAZ2B inh inconclusive, VDR inh -10%, HP1b chromo inh 20% and JMJD2A Tudor inh -21%.
`COc1ccc(CCNCc2cc(C)n(-c3ccc(OC)cc3)c2C)cc1` gave BAZ2B inh 28µM*, PLK1 PBD inh 3%, VDR inh -2%, HP1b chromo inh inconclusive and JMJD2A Tudor inh 20µM*.
For Cc1ccc(S(=O)(=O)c2c(COC(=O)c3ccccc3Cl)c(-c3ccccc3)nn2C)cc1 the results were BAZ2B inh 6.3µM*, PLK1 PBD inh -8%, VDR inh 6%, HP1b chromo inh 27% and JMJD2A Tudor inh 1%.
Cc1cc(C)c2nc(NCCCNC(=S)NCCCN(C)C)c(C#N)cc2c1 was read as BAZ2B inh -20%, PLK1 PBD inh -10%, VDR inh -3%, HP1b chromo inh 59% and JMJD2A Tudor inh -5%.
For Cc1ccc(Nc2nc(N)nc(CN3CCN(Cc4ccc5c(c4)OCO5)CC3)n2)cc1 the results were BAZ2B inh 56µM*, PLK1 PBD inh -10%, L3MBTL1 block -8%, VDR inh -3%, HP1b chromo inh -9% and JMJD2A Tudor inh inconclusive.
CC1=NNC(=O)C1CCC(=O)N/N=C/c1ccc(Cl)cc1Cl (centres undefined) was read as BAZ2B inh -12%, PLK1 PBD inh -6%, VDR inh -1%, HP1b chromo inh 39% and JMJD2A Tudor inh -12%.
Screening CC(=O)[C@@H]1CC[C@@H]2[C@@H]3C[C@H](C)C4=CC(=O)CC[C@@]4(C)[C@H]3[C@H](O)C[C@]21C returned VDR inh -10%.
For CCOC(=O)c1ccc(S(=O)(=O)NCC(c2ccc(N(C)C)cc2)c2c[nH]c3ccccc23)cc1 (centres undefined) the results were BAZ2B inh 10µM*, PLK1 PBD inh -3%, L3MBTL1 block inconclusive, VDR inh -4%, HP1b chromo inh 32µM* and JMJD2A Tudor inh 11µM*.
For CCC(C)(C)C(=O)O[C@@H]1C[C@@H](C)C=C2C=C[C@H](C)[C@H](CC[C@@H]3C[C@@H](O)CC(=O)O3)[C@H]21 the results were VDR inh -7%.
`COc1ccc(N2CCN(C(=O)C(C)n3c(=O)cc(C(F)(F)F)c4c(C)nn(C)c43)CC2)cc1` (centres undefined) gave BAZ2B inh 35µM*, VDR inh 6%, HP1b chromo inh inconclusive and JMJD2A Tudor inh -24%.
Cc1ccc(NC(=O)CCNCc2ccco2)cc1S(=O)(=O)N(C)C was read as BAZ2B inh 50µM*, PLK1 PBD inh 0%, L3MBTL1 block -6%, VDR inh 8%, HP1b chromo inh inconclusive and JMJD2A Tudor inh 1.8µM*.
For COc1cc(CNCc2ccco2)ccc1OCc1ccccc1 the results were BAZ2B inh inconclusive, PLK1 PBD inh -16%, L3MBTL1 block -1%, VDR inh 0%, HP1b chromo inh inconclusive and JMJD2A Tudor inh 4µM*.
Screening CC(C)OC(=O)CC(=O)CSc1nc(-c2ccc(F)cc2)cc(-c2ccccc2)c1C#N returned BAZ2B inh -2%, PLK1 PBD inh 24µM*, L3MBTL1 block 17%, VDR inh inconclusive, HP1b chromo inh 27% and JMJD2A Tudor inh 17%.
